Source: PubChem BioAssay (NCATS)
Inconclusive results are not listed. Calls of active or inactive are those of the source. The call rests on the fitted dose curve; in most records, active means well fitted cell-killing curve with a large enough effect; inconclusive means small, poorly fitted or top-dose-only effect, or effect the other way; inactive means flat fitted curve, though single readings scatter. Where a SMILES comes first, the peptide text is derived from it.

Tests used:
Assay in all cases: Primary qHTS to identify gynecologic anti-cancer compounds using libraries of approved drugs and bioactive compounds (AID 1345084); further: nearly all actives have a fitted effect of over 55% in size
[1] = system: C33A; details: Gynecologic cancer cell panel viability, ATPlite luminescence, 48 h; series mostly up to 57.5 µM
In short: (§1)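 Cells, 1,000 per well, plated 16 h, then exposed 48 h at 37 C to compounds. Viability by ATPlite luminescence after 15 min at room temperature.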

[2] = system: CAOV3; details: Gynecologic cancer cell panel viability, ATPlite luminescence, 48 h; series mostly up to 57.5 µM
In short: as §1

[3] = system: CASKI; details: Gynecologic cancer cell panel viability, ATPlite luminescence, 48 h; series mostly up to 57.5 µM
In short: as §1

[4] = system: Es-2; details: Gynecologic cancer cell panel viability, ATPlite luminescence, 48 h; series mostly up to 57.5 µM
In short: as §1

[5] = system: HeLa; details: Gynecologic cancer cell panel viability, ATPlite luminescence, 48 h; series mostly up to 57.5 µM
In short: as §1

[6] = system: Hek293T; details: Gynecologic cancer cell panel viability, ATPlite luminescence, 48 h, control line for the selectivity index; series mostly up to 57.5 µM
In short: as §1

[7] = system: JEG-3; details: Gynecologic cancer cell panel viability, ATPlite luminescence, 48 h; series mostly up to 57.5 µM
In short: as §1

[8] = system: OV90; details: Gynecologic cancer cell panel viability, ATPlite luminescence, 48 h; series mostly up to 57.5 µM
In short: as §1

[9] = system: PA-1; details: Gynecologic cancer cell panel viability, ATPlite luminescence, 48 h; series mostly up to 57.5 µM
In short: as §1

[10] = system: SKOV3; details: Gynecologic cancer cell panel viability, ATPlite luminescence, 48 h; series mostly up to 57.5 µM
In short: as §1

[11] = system: Tov-21-G; details: Gynecologic cancer cell panel viability, ATPlite luminescence, 48 h; series mostly up to 57.5 µM
In short: as §1

[12] = system: Tov112D; details: Gynecologic cancer cell panel viability, ATPlite luminescence, 48 h; series mostly up to 57.5 µM
In short: as §1
On the % scale 0 is the no-effect control and ±100 the full control effect.

COc1cc(C(O)C2COC(c3ccc(OC4OC(CO)C(O)C(O)C4O)c(OC)c3)C2CO)ccc1O (stereo not given)
inactive: Potency [1] | Potency [2] | outcome [3] | Potency [4] | Potency [5] | Potency [6] | Potency [7] | Potency [8] | Potency [9] | Potency [10] | Potency [11] | Potency [12]

CC1(C)CC[C@]2(C(=O)O[C@@H]3O[C@H](CO)[C@@H](O)[C@H](O)[C@H]3O)CC[C@]3(C)C(=CCC4[C@@]5(C)C[C@@H](O)[C@H](O)[C@@](C)(CO)C5[C@H](O)C[C@]43C)C2C1 (stereo not given in full)
inactive: Potency [1] | Potency [2] | outcome [3] | Potency [4] | Potency [5] | Potency [6] | Potency [7] | Potency [8] | Potency [9] | Potency [10] | Potency [11] | Potency [12]

O=C(NCC(=O)N1CCCC1)Nc1ccc2ccccc2c1
inactive: Potency [1] | Potency [2] | outcome [3] | Potency [4] | Potency [5] | Potency [6] | Potency [7] | Potency [8] | Potency [9] | Potency [10] | Potency [11] | Potency [12]

C/C(=C\CO)CC/C=C(\C)C(=O)O[C@@H]1O[C@H](CO)[C@@H](O)[C@H](O)[C@H]1O
inactive: Potency [1] | Potency [2] | outcome [3] | Potency [4] | Potency [5] | Potency [6] | Potency [7] | Potency [8] | Potency [9] | Potency [10] | Potency [11] | Potency [12]

CC(=O)O[C@@H]1C=C2[C@H](CC[C@@]3(C)[C@@]2(O)CC[C@H]2Cc4c([nH]c5ccccc45)[C@@]23C)O[C@@H]1C(C)(C)O
inactive: Potency [1] | Potency [2] | outcome [3] | Potency [4] | Potency [5] | Potency [6] | Potency [7] | Potency [8] | Potency [9] | Potency [10] | Potency [11] | Potency [12]

O=C(CCc1ccccc1)c1c(O)c([C@@H]2O[C@H](CO)[C@@H](O)[C@H](O)[C@H]2O)c(O)c([C@@H]2O[C@H](CO)[C@@H](O)[C@H](O)[C@H]2O)c1O
inactive: Potency [1] | Potency [2] | outcome [3] | Potency [4] | Potency [5] | Potency [6] | Potency [7] | Potency [8] | Potency [9] | Potency [10] | Potency [11] | Potency [12]

C[C@H]1CC[C@@]2(OC1)O[C@H]1CC3C4CC[C@H]5C[C@@H](O)CC[C@]5(C)C4CC(=O)[C@]3(C)[C@H]1[C@@H]2C (stereo not given in full)
inactive: Potency [1] | Potency [2] | outcome [3] | Potency [4] | Potency [5] | Potency [6] | Potency [7] | Potency [8] | Potency [9] | Potency [10] | Potency [11] | Potency [12]

C=CC(C)(O)CC/C=C(\C)COC1O[C@H](CO)[C@@H](O)[C@H](O)[C@H]1O (stereo not given in full)
inactive: Potency [1] | Potency [2] | outcome [3] | Potency [4] | Potency [5] | Potency [6] | Potency [7] | Potency [8] | Potency [9] | Potency [10] | Potency [11] | Potency [12]

C/C=C1/[C@H](O[C@@H]2O[C@H](CO)[C@@H](O)[C@H](O)[C@H]2O)OC=C(C(=O)OC)[C@H]1CC(=O)OCCc1ccc(O)c(O)c1
inactive: Potency [1] | Potency [2] | outcome [3] | Potency [4] | Potency [5] | Potency [6] | Potency [7] | Potency [8] | Potency [9] | Potency [10] | Potency [11] | Potency [12]

O=C(OCC1=CC(Cl)C(O)C(OC(=O)c2ccccc2)C1O)c1ccccc1 (stereo not given)
inactive: Potency [1] | Potency [2] | outcome [3] | Potency [4] | Potency [5] | Potency [6] | Potency [7] | Potency [8] | Potency [9] | Potency [10] | Potency [11] | Potency [12]

CC1(C)CC[C@]2(C(=O)O[C@@H]3O[C@H](CO)[C@@H](O)[C@H](O)[C@H]3O)CC[C@]3(C)C(=CCC4[C@@]5(C)CC[C@H](O[C@H]6O[C@H](CO)[C@@H](O)[C@H](O[C@@H]7O[C@H](CO)[C@@H](O)[C@H](O)[C@H]7O)[C@H]6O)C(C)(C)C5CC[C@]43C)[C@@H]2C1 (stereo not given in full)
inactive: activity change, negative = cytotoxicity [1] 0.319% [at 11.6 µM] | activity change, negative = cytotoxicity [2] 1.94% [at 11.6 µM] | activity change, negative = cytotoxicity [3] -7.8% [at 11.6 µM] | activity change, negative = cytotoxicity [4] -1.42% [at 11.6 µM] | activity change, negative = cytotoxicity [5] 11.5% [at 11.6 µM] | activity change, negative = cytotoxicity [6] 5.32% [at 11.6 µM] | activity change, negative = cytotoxicity [7] -9.09% [at 11.6 µM] | activity change, negative = cytotoxicity [8] -0.2% [at 11.6 µM] | activity change, negative = cytotoxicity [9] 3.09% [at 11.6 µM] | activity change, negative = cytotoxicity [10] -4.14% [at 11.6 µM] | activity change, negative = cytotoxicity [11] -3.87% [at 11.6 µM] | activity change, negative = cytotoxicity [12] -5.45% [at 11.6 µM]

CC(=O)O[C@@H]1[C@H](OC(C)=O)C[C@@]2(C)C(CC[C@@H](C)[C@]23Cc2c(O)cc4c(c2O3)CN([C@@H](CCC(=O)O)C(=O)O)C4=O)C1(C)C (stereo not given in full)
inactive: Potency [1] | Potency [2] | outcome [3] | Potency [4] | Potency [5] | Potency [6] | Potency [7] | Potency [8] | Potency [9] | Potency [10] | Potency [11] | Potency [12]

CC1(C)CC=C(c2cnc3ccccc3c2)c2cc(C(=O)Nc3ccc(C(=O)O)cc3)ccc21
inactive: Potency [1] | Potency [2] | outcome [3] | Potency [4] | Potency [5] | Potency [6] | Potency [7] | Potency [8] | Potency [9] | Potency [10] | Potency [11] | Potency [12]

C=C[C@@]1(C)CCC2=C([C@H]1OC(C)=O)[C@H](OC(C)=O)CC1[C@](C)(C(=O)OC)CC[C@H](OC(C)=O)[C@]21C (stereo not given in full)
inactive: Potency [1] | Potency [2] | outcome [3] | Potency [4] | Potency [5] | Potency [6] | Potency [7] | Potency [8] | Potency [9] | Potency [10] | Potency [11] | Potency [12]

O=C(O)C(Cc1ccccc1)NC(=O)C1CCCN1 (stereo not drawn) (H-Pro-Phe-OH; configuration not given here)
inactive: Potency [1] | Potency [2] | outcome [3] | Potency [4] | Potency [5] | Potency [6] | Potency [7] | Potency [8] | Potency [9] | Potency [10] | Potency [11] | Potency [12]

CC(C)NC(=O)c1ccc(C#Cc2ccncc2)cn1
inactive: Potency [1] | Potency [2] | outcome [3] | Potency [4] | Potency [5] | Potency [6] | Potency [7] | Potency [8] | Potency [9] | Potency [10] | Potency [11] | Potency [12]

CC1CC2OCC3(O)CCC(O)C(C14CC(c1ccoc1)OC4=O)C23CO (stereo not given)
inactive: Potency [1] | Potency [2] | outcome [3] | Potency [4] | Potency [5] | Potency [6] | Potency [7] | Potency [8] | Potency [9] | Potency [10] | Potency [11] | Potency [12]

C=C(C)[C@@H]1CC[C@]2(C(=O)O)CC[C@]3(C)C(CCC4[C@]5(C)C(CC[C@]43C)C(C)(C)[C@@H](O)[C@@H]5C(=O)O)C12 (stereo not given in full)
inactive: Potency [1] | Potency [2] | outcome [3] | Potency [4] | Potency [5] | Potency [6] | Potency [7] | Potency [8] | Potency [9] | Potency [10] | Potency [11] | Potency [12]

O=C(O)Cc1cn([C@@H]2O[C@H](CO)[C@@H](O)[C@H](O)[C@H]2O[C@@H]2O[C@H](CO)[C@@H](O)[C@H](O)[C@H]2O)c2ccccc12
inactive: Potency [1] | Potency [2] | outcome [3] | Potency [4] | Potency [5] | Potency [6] | Potency [7] | Potency [8] | Potency [9] | Potency [10] | Potency [11] | Potency [12]

O=C(OCC(O)CO[C@@H]1O[C@H](C(=O)O)[C@@H](O)[C@H](O)[C@H]1O)c1ccccc1 (stereo not given in full)
inactive: Potency [1] | Potency [2] | outcome [3] | Potency [4] | Potency [5] | Potency [6] | Potency [7] | Potency [8] | Potency [9] | Potency [10] | Potency [11] | Potency [12]

CCc1cccc2c3c([nH]c12)[C@@](CC)(CC(=O)O)OCC3
inactive: Potency [1] | Potency [2] | outcome [3] | Potency [4] | Potency [5] | Potency [6] | Potency [7] | Potency [8] | Potency [9] | Potency [10] | Potency [11] | Potency [12]

O=C(O)[C@H]1Cc2ccccc2CN1
inactive: activity change, negative = cytotoxicity [1] -12.5% [at 6.55 µM] | activity change, negative = cytotoxicity [2] 20.2% [at 6.55 µM] | activity change, negative = cytotoxicity [3] -0.242% [at 6.55 µM] | activity change, negative = cytotoxicity [4] -0.653% [at 6.55 µM] | activity change, negative = cytotoxicity [5] 1.2% [at 6.55 µM] | activity change, negative = cytotoxicity [6] 13.1% [at 6.55 µM] | activity change, negative = cytotoxicity [7] 1.96% [at 6.55 µM] | activity change, negative = cytotoxicity [8] 0.2% [at 6.55 µM] | activity change, negative = cytotoxicity [9] 3.48% [at 6.55 µM] | activity change, negative = cytotoxicity [10] 14.2% [at 6.55 µM] | activity change, negative = cytotoxicity [11] 4.78% [at 6.55 µM] | activity change, negative = cytotoxicity [12] 19.2% [at 6.55 µM]

CC1=CCC[C@@H]2[C@](CCc3ccoc3)(C(=O)O)[C@H](C)CC[C@@]12C
inactive: Potency [1] | Potency [2] | outcome [3] | Potency [4] | Potency [5] | Potency [6] | Potency [7] | Potency [8] | Potency [9] | Potency [10] | Potency [11] | Potency [12]

CC1C2=CC(=O)OC2(O)CC2C1CCC1C(C)(C)CCC(O)C21C (stereo not given)
inactive: Potency [1] | Potency [2] | outcome [3] | Potency [4] | Potency [5] | Potency [6] | Potency [7] | Potency [8] | Potency [9] | Potency [10] | Potency [11] | Potency [12]

COc1c2cc(c(O[C@@H]3O[C@H](CO)[C@@H](O)[C@H](O)[C@H]3O)c1OC)CCCCC(O)CCc1ccc(O)c-2c1 (stereo not given in full)
inactive: Potency [1] | Potency [2] | outcome [3] | Potency [4] | Potency [5] | Potency [6] | Potency [7] | Potency [8] | Potency [9] | Potency [10] | Potency [11] | Potency [12]
